From PubChem BioAssay
ELG1 repair inh: ELG1-dependent DNA repair inhibition | HEK293T ELG1-luciferase reporter, luminescence, 16 h; DNA damage induced by 5-fluorouridine | Potency, µM (highest dose often 46.1 µM), for inactives: at the highest dose activity change, negative = inhibition, hits mostly inhibitors | 330,000 tested, 2.3% active; note: % is set by controls: 0 for no effect and ±100 for the full control effect; nearly all actives have a fitted effect of over 55% in size
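Luminescence from the luciferase reporter, measured 30 min after ONE-Glo reagent at room temperature, was the read-out. Beforehand, 2,000 cells per well were exposed for 16 hr at 37 °C to 5-fluorouridine together with compound or vehicle.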
FLuc modulator: inhibits or activates purified firefly luciferase, miR-21 counter-screen; P08659; purified FLuc, Km substrates, luminescence inhibition; Potency, µM (series often up to 57.5 µM), for inactives: top-dose activity change, negative = inhibition, usual class: inhibitors; 360,000 tested, 6.9% active;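 note: plate controls were vehicle for no effect and reference inhibitor for full effect; nearly all actives have a fitted effect of over 55% in size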
Target sequence (P08659 whole entry, looked up): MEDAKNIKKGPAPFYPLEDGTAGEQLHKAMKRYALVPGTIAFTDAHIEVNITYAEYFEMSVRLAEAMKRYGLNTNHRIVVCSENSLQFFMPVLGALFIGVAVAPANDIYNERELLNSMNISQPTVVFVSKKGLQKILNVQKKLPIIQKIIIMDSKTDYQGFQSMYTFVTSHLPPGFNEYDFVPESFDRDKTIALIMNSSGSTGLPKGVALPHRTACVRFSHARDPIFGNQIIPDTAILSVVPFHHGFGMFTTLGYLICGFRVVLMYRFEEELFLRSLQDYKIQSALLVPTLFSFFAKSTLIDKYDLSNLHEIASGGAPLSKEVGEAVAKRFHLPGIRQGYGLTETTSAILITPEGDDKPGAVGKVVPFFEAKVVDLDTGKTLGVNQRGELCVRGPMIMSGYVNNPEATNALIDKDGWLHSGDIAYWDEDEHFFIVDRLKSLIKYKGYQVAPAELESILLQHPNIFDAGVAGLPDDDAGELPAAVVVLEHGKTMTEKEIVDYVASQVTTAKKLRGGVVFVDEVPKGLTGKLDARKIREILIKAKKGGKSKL
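Purified P. pyralis luciferase (10nM final) with 10uM D-luciferin and 10uM ATP (Km levels) in 50mM Tris acetate pH 7.5, 10mM Mg acetate, 0.01% Tween-20, 0.05% BSA; qHTS 6-point titration, ~60 µM downward; luminescence read.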
ELG1 genotoxic: genotoxicity induction in ELG1-luciferase HEK293T cells; HEK293T ELG1-luciferase reporter, luminescence, 16 h; Potency, µM (titrated, usually from 46 µM), without a hit: top-dose activity change, positive = activation, most hits filed as activators; 330,000 tested, 1.3% active; AID 504466; note: % of control where 0% means no effect; nearly all actives have a fitted effect of over 60% in size
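16 hr compound incubation (37 °C, 5% CO2) of HEK293T cells carrying luciferase-tagged ELG1; luciferase then measured by ONE-Glo luminescence after 30 min at RT.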
NPC1 prom act: NPC1 promoter activation; Potency, µM (highest dose often 9.22 µM), inactives show at the highest dose activation, usual class: activators; Huh7 NPC1 promoter luciferase reporter, 24 h; 320,000 tested, 2.4% active; note: % of control where 0% means no effect; nearly all actives have a fitted effect of over 60% in size
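Huh7 reporter cells (NPC1 promoter driving luciferase) are dosed with compound for 24 h at 37 °C, 5% CO2; luciferase detection reagent is then added and luminescence measured after 10 min at ambient temperature.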
Rab9 promoter act: Rab9 promoter activation | Potency, µM (doses to about 9.22 µM), for the others: at the highest dose activation, negative = inhibition, hits mostly activators | 320,000 tested, 2.8% active | Huh7 Rab9 promoter-luciferase reporter, luminescence, 24 h; note: % of control where 0% means no effect; nearly all actives have a fitted effect of over 60% in size
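Promoter activation is measured as luciferase luminescence in Huh7 cells stably transfected with a Rab9 promoter–luciferase construct, following 24 h compound exposure at 37 °C and 10 min reagent incubation at ambient temperature.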
SMN2 splice up: increases expression of the SMN2 splice variant. 210,000 tested, 2.8% active. HEK293 SMN2-luciferase splicing reporter, luminescence, 30-36 h. Potency, µM (doses to about 46.1 µM), without a hit: at the top dose activity change, positive = activation, usual class: activators; note: % of control where 0% means no effect; nearly all actives have a fitted effect of over 55% in size
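HEK293 cells carry an SMN2 minigene-luciferase reporter in which exon 7 inclusion puts luciferase in frame. Cells were seeded at 2000 cells/well, attached for 10-12 hours, then exposed to compounds for 30-36 hours at 37C before ONE-Glo luminescence.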
* hit, by the source's call; u = inconclusive; x = no result given. Sampled rows, rich in hits. Any-hit rate of the full collection: about 9.2%. Calls come from the whole dose curve; as a rule, active = well fitted curve in the direction sought with a large enough effect; inconclusive = small, poorly fitted or top-dose-only effect, or another doubt; inactive = no such curve, though single readings can be large; an effect the other way counts as inactive or inconclusive. Potency is the fitted concentration of half-maximal effect.

SMILES	ELG1 repair inh	FLuc modulator	ELG1 genotoxic	NPC1 prom act	Rab9 promoter act	SMN2 splice up
CC(=O)OC1CCC2(C)C3CC(=O)C4(C)C(CC5OC6(CCC(C)CO6)C(C)C54)C3CC[C@H]2C1 (some centres undefined)	x	x	x	x	x	10.2%
COc1ccc(NC(=O)N2CC[C@@]3(CCCNC3)C2)cc1	x	x	x	x	x	21.1%
CCN(CC)S(=O)(=O)c1cc(NC(=O)c2ccc(Br)s2)ccc1C	u	12µM*	4.7%	19.7%	0.7%	-11.6%
CCC(C)c1ccc(NC(=O)c2cccnc2)cc1 (centres undefined)	u	12µM*	u	2.82µM*	2.51µM*	12.6µM*
C/C(CC(=O)Nc1ccc(Cl)c(Cl)c1)=N\NC(=O)C(=O)N1CCCCC1	7.7%	0.1%	-4.2%	-3.3%	-1.5%	x
CC(=O)c1ccc(N2CCN(C(=O)/C=C/c3ccc4ccccc4n3)CC2)cc1	2.7%	u	4.1%	-2.7%	-0.4%	-75.7%
COc1cccc(C2C(C(N)=O)=C(C)Nc3nc(-c4ccccc4Cl)nn32)c1 (centres undefined)	u	0.8%	18.4µM*	-4.4%	-0.9%	u
Cc1ccc(C(=O)OCC(=O)Nc2ccc3c(c2)OCO3)o1	u	-15.3%	13.0%	17.3%	14.6%	11.0%
O=c1c2c3c(sc2n(Cc2cc(=O)n4ccccc4n2)c(=O)n1-c1ccccc1)CCC3	x	-0.4%	x	x	x	-2.3%
CCCC(=O)Nc1cccc(-c2nc3ncccc3o2)c1	x	5.7%	x	x	x	3.55µM*
O=C(Nc1ccc(-c2cnco2)cc1)c1ccccc1	u	u	u	3.16µM*	2.51µM*	x
C=CCSc1nnc(-c2cccc3ccccc23)o1	3.2%	x	0.3%	x	x	x
O=C(Nc1nc2ccccc2[nH]1)c1ccc([N+](=O)[O-])cc1	u	u	u	1µM*	0.562µM*	2.51µM*
CCN(CC)S(=O)(=O)c1ccc2[nH]c(=O)cc(C(=O)NCC3CCCO3)c2c1 (centres undefined)	5.2%	4.6%	-3.7%	-1.9%	1.9%	x
COCc1nc2oc3ccc(F)cc3c(=O)c2cc1C(=O)OC	u	u	u	2.82µM*	u	x
O=C(CCc1ccc(S(=O)(=O)NCCc2ccccc2)cc1)N1CCN(Cc2ccc3c(c2)OCO3)CC1	23.1µM*	2.1%	-18.8%	-0.7%	-9.3%	-21.8%
O=C1c2ccccc2C(=O)N1CCCCN(C(=O)c1cc([N+](=O)[O-])ccc1Cl)c1ccc(Cl)cc1	20.6µM*	1.0%	-12.6%	-9.2%	-3.0%	-29.9%
CCc1cc2c(=O)c(-c3cscn3)coc2cc1OC	u	1.69µM*	u	3.55µM*	2µM*	12.6µM*
Cc1cc(C)c2c(c1)/C(=N\N=c1\sc3ccccc3n1C)C(=O)N2	-4.9%	-4.5%	2.2%	-1.8%	6.0%	x
COc1cc(C2C(=O)N(C3CCCCC3)CC(=O)N2CCc2ccccc2)ccc1OC(C)C (centres undefined)	x	-4.1%	x	x	x	x
O=C1C(=Cc2cccs2)C(=O)c2ccccc21	4.0%	4.78µM*	10.4%	-1.4%	10.2%	5.5%
COc1cc(/C=C/c2ccc(O)cc2)cc(OC)c1	x	13.5µM*	x	u	3.16µM*	x
O=C(/C=C/c1ccc(F)cc1)c1cc(Br)ccc1O	u	u	7.7%	12.1%	9.5%	x
Cn1nnc(NC(=O)c2ccc(C(C)(C)C)cc2)n1	u	3.38µM*	u	3.16µM*	1.58µM*	22.4µM*
O=[N+]([O-])c1ccc(N=NNc2ccccc2)cc1	u	u	10.1%	26.1%	u	15.8µM*
